A selection: hits, their analogues and other compounds. The true share with any hit is near 1.2%.
SRC2 inh: human SRC2 (NCOA2) inhibition | hit rate 0.17% among 370,000 | HEK293 GAL4-SRC2 luciferase reporter, luminescence | inhibition, % at 9 µM;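 active means inhibition above the mean inhibition of all tested compounds plus 3 SD, set per campaign, cut at about 52% in these data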;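 further: 0% = DMSO treated cells and 100% = cells given Gossypol at 36 µM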
SRC3 inh: inhibits human SRC3 coactivator; inhibition, % at 3.6 µM; AID 588352; Q9Y6Q9; HEK293 GAL4-SRC3 luciferase reporter, luminescence; hit rate 0.17% among 360,000;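 active means inhibition above a per-campaign cutoff, the mean of all compounds plus 3 SD, cut at about 60% in these data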;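 further: 0% = DMSO-treated cells and 100% = gossypol-treated cells at 36 µM; higher means less SRC3-driven luciferase light from the GAL4 reporter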
Gli-Sufu block: antagonists of Gli-Sufu signaling; hit rate 0.74% among 340,000; Sufu-KO-LIGHT fibroblasts, Gli luciferase reporter luminescence; inhibition, % at 5 µM;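 active means inhibition above about 55%, limit read from the data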;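 further: 0% = DMSO-treated cells and 100% = wells with medium but no cells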
LRH-1 inv ag: NR5A2 inverse agonism in reporter assay; hit rate 0.13% among 360,000; inhibition, % at 3.6 µM; O00482; HEK293T StAR-luciferase reporter, LRH-1 transfected, 24 h; AID 602396;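 active means inhibition above the mean inhibition of all tested compounds plus 3 SD, cut at about 73% in these data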;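 further: 0% = DMSO wells and 100% = reporter-only cells lacking LRH-1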
NCOA1 inh: inhibits human SRC1 coactivator. Q15788. HEK293 GAL4-SRC1 luciferase reporter, luminescence. inhibition, % at 3.6 µM. hit rate 0.12% among 360,000. AID 588354;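 active means inhibition above the campaign mean plus 3 SD, with each screening campaign given its own cutoff, cut at about 60% in these data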;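 further: 0% = DMSO treated cells and 100% = gossypol at 36 µM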
Target sequence (Q15788 whole entry, looked up, the tested form may be a part): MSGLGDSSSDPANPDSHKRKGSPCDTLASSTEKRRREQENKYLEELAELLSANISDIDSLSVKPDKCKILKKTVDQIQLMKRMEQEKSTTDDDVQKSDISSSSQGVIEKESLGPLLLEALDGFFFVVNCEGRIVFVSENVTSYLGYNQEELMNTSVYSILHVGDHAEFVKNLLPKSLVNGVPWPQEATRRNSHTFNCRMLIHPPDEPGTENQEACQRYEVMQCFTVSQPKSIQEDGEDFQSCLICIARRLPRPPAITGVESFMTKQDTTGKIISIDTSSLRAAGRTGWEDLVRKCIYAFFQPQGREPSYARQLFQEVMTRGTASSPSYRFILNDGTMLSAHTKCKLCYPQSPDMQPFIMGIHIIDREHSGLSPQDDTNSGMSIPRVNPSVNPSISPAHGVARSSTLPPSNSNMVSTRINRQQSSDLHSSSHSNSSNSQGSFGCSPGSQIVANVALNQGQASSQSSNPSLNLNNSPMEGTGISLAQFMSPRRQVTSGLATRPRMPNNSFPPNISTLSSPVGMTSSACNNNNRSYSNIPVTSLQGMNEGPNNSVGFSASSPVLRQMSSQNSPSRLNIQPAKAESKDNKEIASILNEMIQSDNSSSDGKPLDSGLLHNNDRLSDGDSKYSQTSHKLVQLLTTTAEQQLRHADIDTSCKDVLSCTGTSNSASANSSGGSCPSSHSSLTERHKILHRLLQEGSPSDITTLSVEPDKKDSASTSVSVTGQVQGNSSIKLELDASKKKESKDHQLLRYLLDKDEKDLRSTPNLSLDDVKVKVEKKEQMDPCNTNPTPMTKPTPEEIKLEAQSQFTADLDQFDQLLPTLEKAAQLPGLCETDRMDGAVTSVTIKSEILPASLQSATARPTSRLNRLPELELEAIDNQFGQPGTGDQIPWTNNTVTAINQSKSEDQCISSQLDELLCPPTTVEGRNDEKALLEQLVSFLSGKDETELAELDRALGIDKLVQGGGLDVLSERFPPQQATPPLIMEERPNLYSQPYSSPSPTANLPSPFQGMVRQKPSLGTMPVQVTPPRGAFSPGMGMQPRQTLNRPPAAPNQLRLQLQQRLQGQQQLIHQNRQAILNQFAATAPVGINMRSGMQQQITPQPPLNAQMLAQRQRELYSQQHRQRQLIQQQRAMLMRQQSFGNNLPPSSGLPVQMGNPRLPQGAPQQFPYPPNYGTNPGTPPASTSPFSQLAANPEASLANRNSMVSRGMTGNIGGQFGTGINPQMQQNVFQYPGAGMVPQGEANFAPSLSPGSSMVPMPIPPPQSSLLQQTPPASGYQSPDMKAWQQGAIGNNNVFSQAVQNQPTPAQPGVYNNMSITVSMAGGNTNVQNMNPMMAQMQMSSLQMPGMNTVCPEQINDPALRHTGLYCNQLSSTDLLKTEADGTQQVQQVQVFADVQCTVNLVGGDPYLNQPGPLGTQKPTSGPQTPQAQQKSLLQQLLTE
NR2F2 inh: blocks human COUP-TFII nuclear receptor. P24468. HEK293T NGFI-A luciferase reporter, luminescence. AID 686940. inhibition, % at 8.6 µM. hit rate 0.7% among 370,000;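 active means inhibition above a per-plate cutoff, mean inhibition of test wells between control levels plus 3 SD, cut at about 38% in these data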;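 further: cells cotransfected with COUP-TFII expression vector driving the NGFI-A reporter; 0% = median of COUP-TF2 test wells and 100% = reporter-only cells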
Gli antag conf: Gli-SUFU antagonism confirmation, single concentration; shares compounds with Gli-Sufu block; Sufu-KO-LIGHT cells, Gli luciferase reporter, luminescence; inhibition, % at 5 µM; hit rate 40% among 2,500; AID 602428;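 active means mean inhibition at 5 µM reaching about 45%, limit read from the data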;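 further: plate controls were DMSO-treated cells for no effect and wells lacking cells for full effect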
SufuKO cytotox: cytotoxicity counter-screen for Gli-SUFU antagonists. shares compounds with Gli-Sufu block. Sufu-KO-LIGHT cells cytotoxicity, ATP luminescence. cytotoxicity, % at 5 µM. hit rate 32% among 2,500. AID 651994;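 active means mean cytotoxicity at 5 µM above about 25%, limit read from the data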;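 further: cells exposed to compound overnight for roughly 16 to 18 hours; plate controls were DMSO wells with cells for no effect and medium without cells for full effect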
Wnt3a counter: Wnt3a reporter inhibition counter-screen | shares compounds with Gli-Sufu block | Wnt-LIGHT cells, Wnt3a-driven luciferase reporter, luminescence | inhibition, % at 6.25 µM | hit rate 20% among 2,500 | AID 651995;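 active means mean inhibition above about 25%, limit read from the data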
* hit, by the source's call; · = no result shown.

SMILES	SRC2 inh	SRC3 inh	Gli-Sufu block	LRH-1 inv ag	NCOA1 inh	NR2F2 inh	Gli antag conf	SufuKO cytotox	Wnt3a counter
CCC[C@@H](/C=C/C(=O)OC(C)(C)C)Sc1ccc(N)cc1	-7	·	·	·	·	1	·	·	·
CN(CC(=O)Nc1ccccc1Cl)C(=O)CN1C(=O)C2CC=CCC2C1=O (stereo not drawn)	0	2	55	1	7	-6	5	-1	10
Clc1ccc(C2Nc3cccc4cccc(c34)N2)c(Cl)c1	9	10	-34	-3	3	8	·	·	·
CCc1nc(CN2CCCC(C(=O)c3ccc4c5c(cccc35)CC4)C2)c(C)[nH]1 (stereo not drawn)	27	11	52	-4	-2	28	15	6	-44
COC(=O)[C@]12C[C@H](CC(=O)NCc3cccc(C(F)(F)F)c3)C(=O)N(Cc3ccc4c(c3)OCO4)C1=C[C@H](C(C)(C)C)O[C@@H]2C	10	·	·	·	·	20	·	·	·
Cc1cc(C)n(C(C)CC(=O)Nc2ccc(-c3ccno3)cc2)n1 (stereo not drawn)	9	23	56*	-1	-6	-12	16	-1	-16
CN1/C(=C/C=N/NC(=O)c2ccc([N+](=O)[O-])cc2)C(C)(C)c2ccccc21	7	2	11	-29	1	-19	·	·	·
CCCCCCCCN1C(=O)N(Cc2ccc(OC)cc2)S(=O)(=O)c2ccc(F)cc21	1	·	·	·	·	1	·	·	·
CCn1c(/C=C/N(C(C)=O)c2ccccc2)[n+](CCCS(=O)(=O)[O-])c2cc(Cl)c(Cl)cc21	8	8	-10	2	6	-30	·	·	·
CCSc1nnc(Cn2c(=O)sc3ccccc32)n1-c1ccccc1C	-1	-3	2	-2	-28	28	·	·	·
CCOC(=O)c1c(NC(=O)COc2cccc3c2CCN(C)C3=O)sc2c1CCC2	9	39	58*	-7	11	8	43	8	15
CC1(C)OC(=O)C2=C(CC(CCc3ccccc3)OC2c2ccc(Cl)c(Cl)c2)O1 (stereo not drawn)	20	·	·	·	·	10	·	·	·
COC(=O)c1ccc(CN2C(=O)[C@]3(OCCC=C[C@H]3C)c3cc(OC)ccc32)cc1	3	·	·	·	·	-11	·	·	·
CCCNC(=O)COC(=O)c1cccnc1Nc1ccccc1F	-19	14	-4	11	10	-15	·	·	·
CCOC(=O)c1cnc(Nc2nc3ccccc3o2)nc1CSC(=S)N(CC)CC	6	-33	69*	-24	-24	12	32	20	-86
COc1cc(NC(=O)CSc2ncnc3c2cnn3Cc2ccccc2)cc(OC)c1	30	-1	4	-4	-9	-5	·	·	·
COc1ccc2[nH]c(=O)c(CN(Cc3ccco3)C(=O)c3ccccc3)cc2c1	-5	-10	95*	-17	-17	-13	26	3	-15
COc1cccc(Cn2c(-c3cccs3)noc2=O)c1	-7	8	99*	15	22	25	20	8	-37
C=CCCC1CN(Cc2ccc(OC)cc2)S(=O)(=O)c2c(cccc2N2CCCC2)O1 (stereo not drawn)	28	·	·	·	·	3	·	·	·
C=CCO[C@H]1CN(C(=O)OC)[C@@H](c2ccccc2Br)C[C@H]1OCC=C	17	·	·	·	·	21	·	·	·
COC(=O)C[C@@H]1CC[C@@H]2[C@@H](COc3ccc(NC(=O)Nc4ccc(F)cc4)cc3C(=O)N2C)O1	7	·	·	·	·	-10	·	·	·
CC[n+]1c(/C=C/Nc2ccccc2)sc2ccccc21	20	6	68*	-12	9	19	81*	37*	30*
O=C(CSc1nnc(-c2cccc(Cl)c2)n1Cc1ccco1)c1ccc(F)cc1	-7	·	·	·	·	7	·	·	·
Oc1cc(Nc2ccccc2)cc2cccnc12	8	-13	9	21	-2	1	·	·	·
O=C(O)C1C2C=CC(C2)C1C(=O)Nc1ccc2c(c1)OCCO2 (stereo not drawn)	·	50	60*	25	59	·	16	20	54*
SMILES	SRC2 inh	SRC3 inh	Gli-Sufu block	LRH-1 inv ag	NCOA1 inh	NR2F2 inh	Gli antag conf	SufuKO cytotox	Wnt3a counter
O=C(Nc1nc(Cc2ccccc2)c(Cc2ccccc2)n1Cc1ccccc1)c1ccccc1	-5	·	·	·	·	4	·	·	·
CN1CCN(C(=S)NC(=O)c2ccc(C(C)(C)C)cc2)CC1	1	6	60*	2	8	-18	17	11	-63
CC(C)[C@H](NC(=O)C1CC1)C(=O)N1CCC[C@H]1C(=O)NCCc1ccccc1Cl	-6	·	·	·	·	13	·	·	·
Cc1ccc(Cl)cc1NC(=O)c1cc2ccccc2cc1O	-14	-9	61*	-19	-16	23	71*	26*	56*
COC(=O)c1ccccc1NC(=O)Cn1c(-c2nonc2N)nc2ccccc21	·	-2	58*	34	-1	·	63*	63*	-4
CC(=O)N(C)c1cccc(-c2ccc3nnc(C)n3n2)c1	2	7	56*	0	2	-5	16	2	23
Cc1ccc(C(=O)NC2CCN(Cc3ccccc3)CC2)cc1S(=O)(=O)N1CCOCC1	14	19	61*	15	-2	19	18	19	4
Oc1ccc(/C=N/Nc2nccnc2Cl)c(O)c1	7	-3	45	-60	-40	-46	·	·	·
COC(=O)C1=C(C)N(CC(C)C)C(=S)NC1c1cccc(OC)c1 (stereo not drawn)	6	·	·	·	·	-8	·	·	·
COc1ccc(S(=O)(=O)Nc2ccc(Cc3ccncc3)cc2)cc1OC	22	20	15	6	7	29	·	·	·
CC(OC(=O)CCC(=O)c1ccc(Cl)s1)C(=O)NC1(C#N)CCCCC1 (stereo not drawn)	11	-29	94*	11	-13	-11	22	2	-17
O=C(NCc1cc2ccccc2[nH]1)C1CCC(=O)N(CCCN2CCCC2=O)C1 (stereo not drawn)	-12	-9	59*	-9	-11	-13	14	14	-57
CC(=O)Nc1ccc(S(=O)(=O)N2c3ccccc3C(C)=CC2(C)C)cc1	-2	13	57*	24	-25	-50	52*	54*	23
COc1ccc(CN(C2CCCC2)S(=O)(=O)c2ccc(-n3cnnn3)cc2)cc1OC	-13	6	-9	3	10	7	·	·	·

Compound activity as filed in PubChem BioAssay.
